For seven compounds, residual activity results are on record in ChEMBL document CHEMBL2218924, “A broad activity screen in support of a chemogenomic map for kinase signalling research and drug discovery” (Biochem J, 2013).

Experiment [1] deals with Calcium/calmodulin-dependent protein kinase type 1 (Homo sapiens) (UniProt Q14012). As to conditions: at 1 µM.
For experiment [2] the target is unchanged. To be noted: at 10 µM.
Experiment [3] addresses Calcium/calmodulin-dependent protein kinase type II subunit beta (Homo sapiens) (UniProt Q13554). To be noted: at 1 µM.
For experiment [4] the target is unchanged. As to conditions: at 10 µM.
Experiment [5] addresses Calcium/calmodulin-dependent protein kinase type II subunit gamma (Homo sapiens) (UniProt Q13555). As to conditions: at 1 µM.
For experiment [6] the target is unchanged. As to conditions: at 10 µM.
Experiment [7] addresses Calcium/calmodulin-dependent protein kinase type II subunit delta (Homo sapiens) (UniProt Q13557). As to conditions: at 1 µM.
Experiment [8] shares this target. As to conditions: at 10 µM.
Experiment [9] addresses Death-associated protein kinase 1 (Homo sapiens) (UniProt P53355). As to conditions: at 10 µM.
The target of experiment [10] is Death-associated protein kinase 2 (Homo sapiens) (UniProt Q9UIK4). As to conditions: at 1 µM.
Death-associated protein kinase 2 (Homo sapiens), sequence (Q9UIK4 whole entry, looked up): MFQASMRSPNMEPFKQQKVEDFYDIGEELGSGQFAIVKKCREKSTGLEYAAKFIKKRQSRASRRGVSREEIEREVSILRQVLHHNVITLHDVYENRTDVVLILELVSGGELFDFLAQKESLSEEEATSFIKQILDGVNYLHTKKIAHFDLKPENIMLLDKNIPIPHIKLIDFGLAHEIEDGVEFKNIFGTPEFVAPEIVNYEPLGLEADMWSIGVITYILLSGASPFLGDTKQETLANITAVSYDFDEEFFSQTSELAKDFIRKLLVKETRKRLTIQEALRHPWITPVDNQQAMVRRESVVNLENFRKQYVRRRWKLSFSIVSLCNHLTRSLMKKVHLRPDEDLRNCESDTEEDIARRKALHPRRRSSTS
The target is the same in experiment [11]. To be noted: at 10 µM.
The target of experiment [12] is T1, Serine/threonine-protein kinase DCLK2 (Homo sapiens) (UniProt Q8N568).
T1 sequence (whole entry): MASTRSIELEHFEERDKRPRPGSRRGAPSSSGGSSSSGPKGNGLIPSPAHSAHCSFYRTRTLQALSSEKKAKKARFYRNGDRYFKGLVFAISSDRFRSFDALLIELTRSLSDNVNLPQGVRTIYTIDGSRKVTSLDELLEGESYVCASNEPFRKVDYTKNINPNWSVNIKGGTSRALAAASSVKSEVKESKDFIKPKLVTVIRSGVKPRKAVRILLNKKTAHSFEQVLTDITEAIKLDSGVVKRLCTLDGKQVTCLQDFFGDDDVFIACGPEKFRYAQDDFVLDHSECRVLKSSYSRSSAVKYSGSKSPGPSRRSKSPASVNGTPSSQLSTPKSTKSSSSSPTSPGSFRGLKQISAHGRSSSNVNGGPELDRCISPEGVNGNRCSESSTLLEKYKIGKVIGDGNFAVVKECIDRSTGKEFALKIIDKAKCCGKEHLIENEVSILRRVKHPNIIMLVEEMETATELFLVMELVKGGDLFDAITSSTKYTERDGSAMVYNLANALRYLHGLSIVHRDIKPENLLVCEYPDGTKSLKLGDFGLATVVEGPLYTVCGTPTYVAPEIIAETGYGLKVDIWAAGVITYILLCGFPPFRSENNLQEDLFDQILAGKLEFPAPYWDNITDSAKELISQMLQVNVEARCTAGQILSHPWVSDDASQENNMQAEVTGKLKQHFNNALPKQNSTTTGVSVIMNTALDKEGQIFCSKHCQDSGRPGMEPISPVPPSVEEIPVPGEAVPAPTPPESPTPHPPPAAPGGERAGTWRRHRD
As to conditions: at 1 µM.

The target of experiment [13] is T1, Serine/threonine-protein kinase DCLK2 (Homo sapiens). As to conditions: at 10 µM.
Experiment [14] concerns the target T2, Discoidin domain-containing receptor 2 (Homo sapiens) (UniProt Q16832).
T2 sequence (whole entry): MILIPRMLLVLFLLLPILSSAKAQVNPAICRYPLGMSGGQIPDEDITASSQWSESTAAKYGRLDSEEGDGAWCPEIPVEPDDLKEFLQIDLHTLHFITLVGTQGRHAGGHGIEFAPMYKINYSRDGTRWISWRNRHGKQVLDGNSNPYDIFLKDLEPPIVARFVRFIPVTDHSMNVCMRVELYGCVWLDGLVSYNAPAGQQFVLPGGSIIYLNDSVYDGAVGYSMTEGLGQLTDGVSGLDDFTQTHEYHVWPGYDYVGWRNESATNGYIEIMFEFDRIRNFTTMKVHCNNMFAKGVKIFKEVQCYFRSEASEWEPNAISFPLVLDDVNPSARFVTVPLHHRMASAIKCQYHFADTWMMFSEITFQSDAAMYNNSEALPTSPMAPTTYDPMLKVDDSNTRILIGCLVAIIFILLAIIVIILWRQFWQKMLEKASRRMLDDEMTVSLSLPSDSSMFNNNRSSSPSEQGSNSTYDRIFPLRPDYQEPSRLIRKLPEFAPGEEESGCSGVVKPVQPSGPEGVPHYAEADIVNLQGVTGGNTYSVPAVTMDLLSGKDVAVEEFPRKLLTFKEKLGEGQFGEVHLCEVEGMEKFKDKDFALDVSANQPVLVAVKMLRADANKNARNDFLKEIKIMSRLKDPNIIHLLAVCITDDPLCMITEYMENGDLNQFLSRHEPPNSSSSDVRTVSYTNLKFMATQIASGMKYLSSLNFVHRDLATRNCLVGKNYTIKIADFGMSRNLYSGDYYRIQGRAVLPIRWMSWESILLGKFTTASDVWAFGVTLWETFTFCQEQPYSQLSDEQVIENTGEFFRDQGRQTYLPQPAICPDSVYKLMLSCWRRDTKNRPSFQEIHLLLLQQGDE
As to conditions: at 1 µM.

In experiment [15] the target is T2, Discoidin domain-containing receptor 2 (Homo sapiens). As to conditions: at 10 µM.
Experiment [16] deals with T3, Myotonin-protein kinase (Homo sapiens) (UniProt Q09013).
T3 sequence (whole entry): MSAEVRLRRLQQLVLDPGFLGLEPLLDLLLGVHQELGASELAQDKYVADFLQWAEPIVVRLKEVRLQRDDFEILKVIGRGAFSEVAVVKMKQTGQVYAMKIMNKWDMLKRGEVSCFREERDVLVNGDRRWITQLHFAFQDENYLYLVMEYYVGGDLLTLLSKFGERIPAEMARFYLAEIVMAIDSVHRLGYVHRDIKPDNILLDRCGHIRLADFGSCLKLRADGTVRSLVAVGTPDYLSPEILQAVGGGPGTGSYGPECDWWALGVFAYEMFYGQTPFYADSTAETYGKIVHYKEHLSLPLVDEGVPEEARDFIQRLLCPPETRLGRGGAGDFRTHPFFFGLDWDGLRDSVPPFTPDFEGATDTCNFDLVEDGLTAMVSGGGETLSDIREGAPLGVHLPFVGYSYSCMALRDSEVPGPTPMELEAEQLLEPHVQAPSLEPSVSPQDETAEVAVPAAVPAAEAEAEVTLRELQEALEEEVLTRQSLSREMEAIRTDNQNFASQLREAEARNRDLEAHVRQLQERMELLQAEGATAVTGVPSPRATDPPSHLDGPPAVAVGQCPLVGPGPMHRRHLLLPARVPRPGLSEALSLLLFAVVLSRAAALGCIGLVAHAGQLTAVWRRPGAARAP
To be noted: at 10 µM.

Experiment [17] deals with T4, Serine/threonine-protein kinase 17A (Homo sapiens) (UniProt Q9UEE5).
T4 sequence (whole entry): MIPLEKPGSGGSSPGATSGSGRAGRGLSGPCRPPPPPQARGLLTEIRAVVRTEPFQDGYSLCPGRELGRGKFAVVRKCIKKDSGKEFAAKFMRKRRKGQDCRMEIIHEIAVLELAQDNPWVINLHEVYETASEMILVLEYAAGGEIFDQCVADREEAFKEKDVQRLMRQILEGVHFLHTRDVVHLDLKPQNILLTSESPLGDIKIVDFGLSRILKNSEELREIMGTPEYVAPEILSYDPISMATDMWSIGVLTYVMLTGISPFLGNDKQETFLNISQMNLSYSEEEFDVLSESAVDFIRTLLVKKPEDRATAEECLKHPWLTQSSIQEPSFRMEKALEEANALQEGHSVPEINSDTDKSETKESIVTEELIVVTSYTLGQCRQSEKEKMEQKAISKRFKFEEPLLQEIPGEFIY
To be noted: at 1 µM.

Experiment [18] deals with T5, Calcium/calmodulin-dependent protein kinase type IV (Homo sapiens) (UniProt Q16566).
T5 sequence (whole entry): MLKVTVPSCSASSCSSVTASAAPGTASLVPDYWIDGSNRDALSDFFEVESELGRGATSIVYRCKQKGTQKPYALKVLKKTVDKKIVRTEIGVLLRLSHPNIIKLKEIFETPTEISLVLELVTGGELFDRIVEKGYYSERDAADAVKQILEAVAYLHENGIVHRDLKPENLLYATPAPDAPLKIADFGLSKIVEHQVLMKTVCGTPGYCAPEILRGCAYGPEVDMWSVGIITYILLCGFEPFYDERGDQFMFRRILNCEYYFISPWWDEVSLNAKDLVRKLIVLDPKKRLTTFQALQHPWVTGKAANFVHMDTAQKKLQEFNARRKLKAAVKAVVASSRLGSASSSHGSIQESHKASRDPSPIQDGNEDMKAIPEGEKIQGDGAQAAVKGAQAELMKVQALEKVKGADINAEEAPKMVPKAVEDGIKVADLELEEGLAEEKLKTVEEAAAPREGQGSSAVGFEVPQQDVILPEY
As to conditions: at 10 µM.

In experiment [19] the target is T5, Calcium/calmodulin-dependent protein kinase type IV (Homo sapiens). To be noted: at 1 µM.
In experiment [20] the target is T3, Myotonin-protein kinase (Homo sapiens). To be noted: at 1 µM.

Calcium/calmodulin-dependent protein kinase type 1 (Homo sapiens), sequence (Q14012 whole entry, looked up): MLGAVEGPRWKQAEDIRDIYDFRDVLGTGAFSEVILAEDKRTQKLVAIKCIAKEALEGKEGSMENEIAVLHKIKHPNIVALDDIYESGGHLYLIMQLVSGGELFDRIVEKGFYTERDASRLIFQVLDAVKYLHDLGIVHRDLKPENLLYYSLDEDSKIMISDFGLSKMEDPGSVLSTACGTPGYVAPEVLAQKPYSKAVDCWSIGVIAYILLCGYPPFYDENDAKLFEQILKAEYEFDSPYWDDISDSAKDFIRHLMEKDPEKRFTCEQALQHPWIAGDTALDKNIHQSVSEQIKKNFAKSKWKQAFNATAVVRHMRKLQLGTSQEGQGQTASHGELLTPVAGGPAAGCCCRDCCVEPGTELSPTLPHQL
Calcium/calmodulin-dependent protein kinase type II subunit delta (Homo sapiens), sequence (Q13557 whole entry): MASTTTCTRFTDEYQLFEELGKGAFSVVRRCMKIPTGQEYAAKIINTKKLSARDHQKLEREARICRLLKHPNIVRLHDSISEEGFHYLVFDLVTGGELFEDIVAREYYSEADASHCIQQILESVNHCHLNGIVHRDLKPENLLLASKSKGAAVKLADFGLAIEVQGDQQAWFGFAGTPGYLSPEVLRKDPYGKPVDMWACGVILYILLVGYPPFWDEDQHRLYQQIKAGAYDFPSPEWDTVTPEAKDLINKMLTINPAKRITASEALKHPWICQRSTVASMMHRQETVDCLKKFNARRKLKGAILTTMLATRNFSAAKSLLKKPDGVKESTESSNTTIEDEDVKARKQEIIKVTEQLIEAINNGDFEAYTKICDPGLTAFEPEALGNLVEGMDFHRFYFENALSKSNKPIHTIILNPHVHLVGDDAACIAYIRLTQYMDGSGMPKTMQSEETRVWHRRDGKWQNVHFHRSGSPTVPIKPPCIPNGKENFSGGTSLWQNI
Death-associated protein kinase 1 (Homo sapiens), sequence (P53355 whole entry, looked up): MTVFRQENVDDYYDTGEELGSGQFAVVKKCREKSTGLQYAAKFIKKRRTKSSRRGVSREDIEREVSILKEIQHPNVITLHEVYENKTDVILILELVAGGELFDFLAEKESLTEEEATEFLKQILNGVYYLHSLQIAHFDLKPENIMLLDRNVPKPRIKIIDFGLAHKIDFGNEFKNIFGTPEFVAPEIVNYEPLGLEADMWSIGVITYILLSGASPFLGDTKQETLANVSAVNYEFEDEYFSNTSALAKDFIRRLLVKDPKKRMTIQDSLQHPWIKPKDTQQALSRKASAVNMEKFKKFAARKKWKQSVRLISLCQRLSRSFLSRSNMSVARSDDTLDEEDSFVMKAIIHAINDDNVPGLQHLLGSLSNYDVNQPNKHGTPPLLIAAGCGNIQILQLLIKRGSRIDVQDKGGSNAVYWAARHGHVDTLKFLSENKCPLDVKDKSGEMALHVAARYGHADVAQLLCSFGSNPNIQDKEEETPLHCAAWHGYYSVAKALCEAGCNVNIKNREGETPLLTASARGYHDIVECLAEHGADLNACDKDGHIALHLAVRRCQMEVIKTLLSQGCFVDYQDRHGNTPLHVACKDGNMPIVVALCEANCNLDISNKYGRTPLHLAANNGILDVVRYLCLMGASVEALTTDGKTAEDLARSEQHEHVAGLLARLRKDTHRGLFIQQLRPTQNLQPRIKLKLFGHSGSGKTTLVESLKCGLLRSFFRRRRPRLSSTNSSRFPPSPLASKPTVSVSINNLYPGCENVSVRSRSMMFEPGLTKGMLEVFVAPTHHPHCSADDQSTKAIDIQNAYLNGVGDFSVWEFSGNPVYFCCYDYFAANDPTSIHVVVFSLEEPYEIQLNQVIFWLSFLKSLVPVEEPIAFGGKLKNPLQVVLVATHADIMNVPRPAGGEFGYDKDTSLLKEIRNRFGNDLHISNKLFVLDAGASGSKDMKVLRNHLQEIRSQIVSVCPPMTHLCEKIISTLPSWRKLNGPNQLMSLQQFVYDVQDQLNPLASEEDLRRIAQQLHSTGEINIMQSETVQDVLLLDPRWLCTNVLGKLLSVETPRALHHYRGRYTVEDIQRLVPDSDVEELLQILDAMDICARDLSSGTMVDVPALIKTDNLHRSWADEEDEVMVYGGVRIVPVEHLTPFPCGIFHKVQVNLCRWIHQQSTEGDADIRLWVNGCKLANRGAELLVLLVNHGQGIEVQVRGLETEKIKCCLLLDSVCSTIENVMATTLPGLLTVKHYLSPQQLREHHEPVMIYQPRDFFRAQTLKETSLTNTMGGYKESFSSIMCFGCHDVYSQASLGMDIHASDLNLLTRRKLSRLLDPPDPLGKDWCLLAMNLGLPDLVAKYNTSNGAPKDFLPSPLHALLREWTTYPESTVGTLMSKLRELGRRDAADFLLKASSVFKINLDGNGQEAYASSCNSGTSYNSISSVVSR
Calcium/calmodulin-dependent protein kinase type II subunit gamma (Homo sapiens), sequence (Q13555 whole entry): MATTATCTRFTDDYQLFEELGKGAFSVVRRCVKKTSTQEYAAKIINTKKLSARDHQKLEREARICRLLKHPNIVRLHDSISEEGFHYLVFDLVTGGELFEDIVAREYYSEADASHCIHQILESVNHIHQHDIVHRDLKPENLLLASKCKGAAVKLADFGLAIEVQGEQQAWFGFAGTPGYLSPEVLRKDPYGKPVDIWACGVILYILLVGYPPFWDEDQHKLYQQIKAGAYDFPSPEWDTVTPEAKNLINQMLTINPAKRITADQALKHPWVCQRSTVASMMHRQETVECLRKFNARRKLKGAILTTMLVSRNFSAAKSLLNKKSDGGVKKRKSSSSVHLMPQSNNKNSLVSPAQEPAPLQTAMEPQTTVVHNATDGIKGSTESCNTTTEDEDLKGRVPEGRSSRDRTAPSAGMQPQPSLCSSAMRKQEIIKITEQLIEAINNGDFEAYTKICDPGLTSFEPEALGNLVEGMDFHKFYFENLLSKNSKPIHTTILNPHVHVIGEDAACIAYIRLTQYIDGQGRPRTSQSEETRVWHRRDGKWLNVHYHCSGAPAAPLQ
Calcium/calmodulin-dependent protein kinase type II subunit beta (Homo sapiens), sequence (Q13554 whole entry): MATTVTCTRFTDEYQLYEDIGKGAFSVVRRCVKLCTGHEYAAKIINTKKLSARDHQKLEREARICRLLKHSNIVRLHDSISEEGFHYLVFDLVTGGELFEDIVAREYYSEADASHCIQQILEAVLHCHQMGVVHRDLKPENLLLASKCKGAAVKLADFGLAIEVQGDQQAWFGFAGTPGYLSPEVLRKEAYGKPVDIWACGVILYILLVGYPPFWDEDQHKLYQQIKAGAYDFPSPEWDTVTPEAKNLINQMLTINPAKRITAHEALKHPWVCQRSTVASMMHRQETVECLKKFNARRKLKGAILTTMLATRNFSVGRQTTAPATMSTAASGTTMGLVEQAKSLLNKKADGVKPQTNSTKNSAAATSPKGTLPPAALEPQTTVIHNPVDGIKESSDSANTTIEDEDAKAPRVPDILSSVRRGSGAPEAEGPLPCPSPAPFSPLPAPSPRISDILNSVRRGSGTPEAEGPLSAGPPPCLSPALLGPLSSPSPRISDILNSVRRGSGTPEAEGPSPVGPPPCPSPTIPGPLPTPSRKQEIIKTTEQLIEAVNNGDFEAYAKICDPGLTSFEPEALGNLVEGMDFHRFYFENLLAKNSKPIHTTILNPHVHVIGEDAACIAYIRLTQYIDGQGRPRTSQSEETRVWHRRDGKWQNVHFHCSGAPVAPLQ

With `O=C1NC(=O)C(c2cn(CCCO)c3ncccc23)=C1c1cnccn1`, the residual activity in experiment [1] stood at 93%; in [2] it was 97%; in [3], 75%; in [4], 70%; in [5], 88%; in experiment [6], 74%. In addition, the residual activity in experiment [7] came to 80%; in [8], 64%; in experiment [9], 83%; in [10], 65%; in experiment [11] it was 59%; in experiment [12] it was 95%. The residual activity in experiment [13] was 78%; in [14] it was 93%; in experiment [15], 96%; in experiment [16], 82%; in [17], 89%.
With `CC(C)N(CCC(=O)c1ccc2ccccc2c1)Cc1ccccc1`, the residual activity in [1] was found to be 100%; in experiment [2] it was 80%; in [3], 88%; in experiment [4] it was 84%; in [9], 76%; in [12], 80%. The residual activity in [13] was found to be 80%; in experiment [16] it was 131%.
In the case of `CC(C)c1nn(-c2c(Cl)cccc2Cl)c2nc(Cc3ccc(OCCO)cc3)[nH]c(=O)c12`, the residual activity in experiment [1] is 90%; in experiment [2] it was 91%; in experiment [3], 91%; in [4] it was 59%; in [5], 95%; in experiment [6] it was 60%. Further, the residual activity in experiment [7] amounted to 94%; in experiment [8] it was 67%; in [18], 82%; in experiment [9] it was 91%; in experiment [10] it was 92%; in [11], 97%. In addition, the residual activity was 73% in experiment [12]; 74% in [13]; 98% in experiment [14]; 94% in experiment [15]; 87% in experiment [16]; 96% in experiment [17].
Take `O=C1NC(=O)C(c2cn(CCCn3ccnc3)c3ccccc23)=C1Nc1ccccc1`: the residual activity turned out to be 106% in experiment [1]; 53% in [2]; 77% in [3]; 45% in experiment [4]; 77% in [7]; 23% in [8]. For the same compound, the residual activity in experiment [19] was found to be 106%; in experiment [18] it was 74%; in experiment [12], 100%; in [13] it was 79%; in [20], 120%; in experiment [16] it was 124%.
As to `c1ccc(-c2cnc(Nc3ccc(OCCN4CCCC4)cc3)s2)cc1`, the residual activity in [1] was 101%; in [2], 41%; in [3], 48%; in experiment [4], 7%; in experiment [5], 19%; in experiment [6] it was -1%. Besides, the residual activity is 22% in [7]; 4% in experiment [8]; 108% in experiment [12]; 54% in experiment [13]; 100% in experiment [14]; 48% in [15]. In addition, the residual activity in [17] is 31%.
`CC(C)(C)n1nc(Cc2cccc3ccccc23)c2c(N)ncnc21`: the residual activity in experiment [1] was determined as 105%; in experiment [2] it was 88%; in [3], 89%; in experiment [4], 68%; in experiment [5], 106%; in [6] it was 78%. The residual activity in [7] came out at 106%; in experiment [8] it was 78%; in experiment [19], 122%; in experiment [18], 74%; in experiment [9], 88%; in experiment [10], 96%. In addition, the residual activity in [11] stood at 106%; in experiment [12] it was 85%; in experiment [13], 107%; in experiment [14], 75%; in experiment [15], 29%; in [20] it was 108%. Also, the values for the residual activity in experiment [16] and in experiment [17] were 119% and 120%, respectively.
`CC(C)(C)c1nc2c3ccc(F)cc3c3c(=O)[nH]ccc3c2[nH]1`: the residual activity is 60% in experiment [1]; 9% in [2]; 33% in [4]; 21% in experiment [5]; 3% in experiment [6]; 24% in experiment [7]. The residual activity in experiment [8] came to 11%; in [19] it was 1%; in [18] it was 0%; in experiment [9] it was 3%; in experiment [10], 11%; in [11], 14%. Further, the figures for the residual activity in [12], in experiment [13] and in experiment [17] were 38%, 27% and 0%, respectively.
